Experimental data reported in PubChem BioAssay (NCI).
Compounds without any hit were thinned out: in the full panel of roughly 79,000, 15% have a hit. Activity calls are given as the source filed them. No stated cut-off is given here; in the data, active means growth inhibition above about 70%; inactive means the rest.

What was measured:
[1] = NCI Yeast Anticancer Drug Screen. Data for the rad52 strain (AID 147);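 further: 0% = growth of vehicle-treated control cultures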; conditions: S. cerevisiae rad52 mutant growth inhibition, hits give high values
Summary of the method: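 Genetically altered yeast (DNA damage repair defect) treated with compound; inhibition calculated relative to vehicle.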

[2] = NCI Yeast Anticancer Drug Screen. Data for the wt1 strain (AID 149);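 further: 0% = growth of vehicle-treated wt1 cultures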; conditions: S. cerevisiae wt1 strain (SPY 50644) growth inhibition, hits give high values
Summary of the method: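 Readout: yeast growth inhibition, normalised to vehicle controls, in the wt1 strain exposed to test compounds.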

[3] = NCI Yeast Anticancer Drug Screen. Data for the rad50EPP+ strain (AID 151);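 further: 0% = growth of vehicle-treated control cultures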; conditions: S. cerevisiae rad50 mutant strain, hits give high values
Summary of the method: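 Strain rad50EPP+; compound exposure; % growth inhibition vs vehicle.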

[4] = NCI Yeast Anticancer Drug Screen. Data for the mgt1 strain (AID 153); conditions: S. cerevisiae mgt1 mutant growth inhibition, hits give high values
Summary of the method: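 Read-out: yeast growth inhibition vs vehicle control. Strain mgt1, drawn from a panel altered in DNA damage repair or cell cycle control.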

[5] = NCI Yeast Anticancer Drug Screen. Data for the rad50 strain (AID 155);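 further: 0% = growth of vehicle-only cultures of the same strain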; conditions: S. cerevisiae rad50 strain growth inhibition, hits give high values
Summary of the method: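 Compounds were tested on a yeast strain with an engineered DNA damage repair alteration; the reported value is growth inhibition normalised to vehicle treatment.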

[6] = NCI Yeast Anticancer Drug Screen. Data for the mec2-1 strain (AID 157); conditions: S. cerevisiae mec2-1 strain, hits give high values
Summary of the method: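 Cells of the genetically defined mec2-1 yeast strain are incubated with test compound. Inhibition of growth is calculated against vehicle-treated controls.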

[7] = NCI Yeast Anticancer Drug Screen. Data for the rad14 strain (AID 159);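 further: 0% = growth of vehicle-treated control cultures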; conditions: S. cerevisiae rad14 strain growth inhibition, hits give high values
Summary of the method: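 Compound-treated yeast with a defined DNA-repair lesion; growth inhibition normalised to vehicle-treated cultures.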

[8] = NCI Yeast Anticancer Drug Screen. Data for the sgs1 mgt1 strain (AID 161);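 further: 0% = growth of cultures given vehicle only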; conditions: S. cerevisiae sgs1 mgt1 strain, hits give high values
Summary of the method: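 Test agents were incubated with a DNA-repair-mutant yeast strain. Growth was then read and compared against vehicle-treated controls.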

[9] = NCI Yeast Anticancer Drug Screen. Data for the CLN2oe strain (AID 163);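 further: 0% = growth of vehicle-only control cultures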; conditions: S. cerevisiae CLN2oe strain, hits give high values
Summary of the method: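 Strain altered in cell-cycle control, incubated with compound; growth compared to solvent-treated controls.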

[10] = NCI Yeast Anticancer Drug Screen. Data for the cln2 rad14 strain (AID 165);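 further: 0% = growth equal to vehicle treated cultures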; conditions: S. cerevisiae cln2 rad14 strain, hits give high values
Summary of the method: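 The screen exposed genetically defined yeast (cln2 rad14) to test compounds and scored growth inhibition relative to vehicle-treated controls.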

[11] = NCI Yeast Anticancer Drug Screen. Data for the bub3 strain (AID 167); conditions: S. cerevisiae bub3 mutant strain, hits give high values
Summary of the method: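 Growth of a checkpoint-deficient yeast mutant is measured after compound exposure. Values represent inhibition relative to vehicle.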

[12] = NCI Yeast Anticancer Drug Screen. Data for the wt2 strain (AID 169);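 further: 0% = growth of vehicle-treated yeast cultures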; conditions: S. cerevisiae wt2 strain growth inhibition, hits give high values
Summary of the method: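 Steps: yeast strain treated with compound; growth recorded; inhibition calculated relative to cultures given vehicle alone.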

[13] = NCI Yeast Anticancer Drug Screen. Data for the mlh1 strain (AID 171);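 further: 0% = growth of vehicle-treated control cultures of the same strain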; conditions: S. cerevisiae mlh1 strain growth inhibition, hits give high values
Summary of the method: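 Yeast screen: mutant strain plus compound, growth scored against vehicle control wells.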

[14] = NCI Yeast Anticancer Drug Screen. Data for the sgs1 strain (AID 173);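 further: 0% = growth of vehicle-only control cultures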; conditions: S. cerevisiae sgs1 mutant, hits give high values
Summary of the method: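 Inhibition of yeast growth served as the measure. The mutant strain was treated with each compound, and growth was normalised to cultures receiving vehicle alone.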

[15] = NCI Yeast Anticancer Drug Screen. Data for the mlh1 rad18 strain (AID 175); conditions: S. cerevisiae mlh1 rad18 strain growth inhibition, hits give high values
Summary of the method: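 Compound-treated yeast growth, normalised to vehicle controls. Strain bears defined DNA repair mutations.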

[16] = NCI Yeast Anticancer Drug Screen. Data for the rad18 strain (AID 177); conditions: S. cerevisiae rad18 mutant growth inhibition, hits give high values
Summary of the method: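 Inhibition values reflect reduced yeast growth compared with vehicle-treated controls, using a strain engineered with a DNA damage repair defect.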

[17] = at 5.0 µM (retest, dose inferred, filed as 0.5)
[18] = at 50.0 µM (retest, dose inferred, filed as 5.0)

Measured: growth inhibition

COC(=O)C(=O)CC(=O)c1cccc(OC)c1
inactive: [1]; at 1.2 µM -9% | [1]; at 3.7 µM -10% | [1]; at 11.0 µM -5% | [1]; at 33.0 µM 10% | [1]; at 100.0 µM 17% | [2]; at 1.2 µM 1% | [2]; at 3.7 µM 9% | [2]; at 11.0 µM 24% | [2]; at 33.0 µM 28% | [2]; at 100.0 µM 39% | [3]; at 1.2 µM -10% | [3]; at 3.7 µM -23% | [3]; at 11.0 µM -7% | [3]; at 33.0 µM 32% | [3]; at 100.0 µM 26% | [4]; at 1.2 µM -1% | [4]; at 3.7 µM -4% | [4]; at 11.0 µM 2% | [4]; at 33.0 µM 14% | [4]; at 100.0 µM 40% | [5]; at 1.2 µM -13% | [5]; at 3.7 µM -15% | [5]; [17] -150% | [5]; at 11.0 µM -10% | [5]; at 33.0 µM 32% | [5]; [18] 51% | [5]; at 50.0 µM 19.4% | [5]; at 100.0 µM 44% | [6]; at 1.2 µM 0% | [6]; at 3.7 µM 1% | [6]; [17] -44% | [6]; at 11.0 µM 4% | [6]; at 33.0 µM 10% | [6]; [18] -15% | [6]; at 50.0 µM 18.6% | [6]; at 100.0 µM 16% | [7]; at 1.2 µM -8% | [7]; at 3.7 µM 7% | [7]; at 11.0 µM 33% | [7]; at 33.0 µM 67% | [8]; [17] -58% | [8]; [18] 24% | [8]; at 50.0 µM 0.4% | [9]; at 1.2 µM -6% | [9]; at 3.7 µM -3% | [9]; at 11.0 µM -1% | [9]; at 33.0 µM 1% | [9]; at 100.0 µM 10% | [10]; [17] -51% | [10]; [18] -45% | [10]; at 50.0 µM -75.5% | [11]; at 1.2 µM -4% | [11]; at 3.7 µM -4% | [11]; [17] -67% | [11]; at 11.0 µM -5% | [11]; at 33.0 µM 2% | [11]; [18] 12% | [11]; at 50.0 µM -7.55% | [11]; at 100.0 µM 22% | [12]; at 1.2 µM -5% | [12]; at 3.7 µM 9% | [12]; at 11.0 µM 27% | [13]; at 1.2 µM -11% | [13]; at 3.7 µM -5% | [13]; at 11.0 µM -3% | [13]; at 33.0 µM 39% | [13]; at 100.0 µM 64% | [14]; at 1.2 µM -16% | [14]; at 3.7 µM -6% | [14]; at 11.0 µM 8% | [14]; at 33.0 µM 49% | [15]; [17] -143% | [15]; [18] -19% | [15]; at 50.0 µM 49.6% | [16]; at 1.2 µM -6% | [16]; at 3.7 µM -2% | [16]; at 11.0 µM -1% | [16]; at 33.0 µM 6% | [16]; at 100.0 µM 19%
active: [7]; at 100.0 µM 94% | [12]; at 33.0 µM 71% | [12]; at 100.0 µM 92% | [14]; at 100.0 µM 82%

N#Cc1nc(Nc2ccc(Cl)cc2)sc1N
inactive: [1]; at 1.2 µM -33% | [1]; at 3.7 µM -29% | [1]; at 11.0 µM -25% | [1]; at 33.0 µM 32% | [2]; at 1.2 µM -6% | [2]; at 3.7 µM -4% | [2]; at 11.0 µM -16% | [2]; at 33.0 µM 41% | [3]; at 1.2 µM -36% | [3]; at 3.7 µM -27% | [3]; at 11.0 µM -17% | [3]; at 33.0 µM -1% | [3]; at 100.0 µM 36% | [4]; at 1.2 µM -6% | [4]; at 3.7 µM -10% | [4]; at 11.0 µM 1% | [5]; at 1.2 µM -4% | [5]; at 3.7 µM -9% | [5]; [17] 18% | [5]; at 11.0 µM -1% | [5]; at 33.0 µM 27% | [5]; [18] -8% | [5]; at 100.0 µM 61% | [6]; at 1.2 µM -37% | [6]; at 3.7 µM -8% | [6]; [17] 8% | [6]; at 11.0 µM -15% | [6]; at 33.0 µM 19% | [6]; [18] 53% | [6]; at 50.0 µM 36.1% | [6]; at 100.0 µM 42% | [7]; at 1.2 µM -31% | [7]; at 3.7 µM -19% | [7]; at 11.0 µM -16% | [7]; at 33.0 µM 34% | [8]; [17] 9% | [8]; [18] 30% | [9]; at 1.2 µM 25% | [9]; at 3.7 µM 20% | [9]; at 11.0 µM 27% | [9]; at 33.0 µM 58% | [9]; at 100.0 µM 44% | [10]; [17] 39% | [11]; at 1.2 µM 18% | [11]; at 3.7 µM 23% | [11]; [17] 10% | [11]; at 11.0 µM 17% | [11]; at 33.0 µM 32% | [12]; at 1.2 µM -20% | [12]; at 3.7 µM -36% | [12]; at 11.0 µM -20% | [13]; at 1.2 µM 1% | [13]; at 3.7 µM 27% | [13]; at 11.0 µM 21% | [13]; at 33.0 µM 64% | [14]; at 1.2 µM -20% | [14]; at 3.7 µM -13% | [14]; at 11.0 µM -2% | [14]; at 33.0 µM -1% | [14]; at 100.0 µM 40% | [15]; [17] -29% | [15]; [18] -24% | [15]; at 50.0 µM 49.9%
active: [1]; at 100.0 µM 80% | [2]; at 100.0 µM 73% | [4]; at 33.0 µM 80% | [4]; at 100.0 µM 94% | [5]; at 50.0 µM 89.2% | [7]; at 100.0 µM 91% | [8]; at 50.0 µM 76.2% | [10]; [18] 92% | [10]; at 50.0 µM 84.6% | [11]; [18] 70% | [11]; at 50.0 µM 86% | [11]; at 100.0 µM 94% | [12]; at 33.0 µM 81% | [12]; at 100.0 µM 84% | [13]; at 100.0 µM 94%
